Assay outcomes: PubChem BioAssay, National Center for Advancing Translational Sciences (NCATS)
SW480 rereplic – DNA re-replication induction in SW480 cells; SW480 DNA re-replication, Hoechst DNA content imaging, 48 h; Potency, µM (series often up to 46.1 µM), hits mostly activators; hit rate 1.8% among 340,000; note: nearly all actives have a fitted effect of over 55% in size
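Treated cells incubate 48 hr (37 C, 5% CO2), are stained 40 min with Hoechst, and nuclear fluorescence is enumerated; a rise in nuclei with high DNA signal marks re-replication.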
KB-V1 cytotox – KB-V1 MDR subline cytotoxicity | KB-V1 MDR cells viability, CellTiter-Glo, 72 h | Potency, µM (doses to about 46.1 µM), actives largely listed as cytotoxic | hit rate 3.4% among 400,000; note: nearly all actives have a fitted effect of over 60% in size
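Potencies derive from concentration-effect curves fitted to normalized luminescence (CellTiter-Glo) of KB-V1 cells treated for 72 h at 37 degrees C in phenol-red-free DMEM containing 10% FBS.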
ELG1 DNA repair – blocks ELG1-dependent DNA repair in HEK293T cells; HEK293T ELG1-luciferase reporter, luminescence, 16 h; DNA damage induced by 5-fluorouridine; Potency, µM (doses to about 46.1 µM), actives largely listed as inhibitors; hit rate 2.3% among 330,000; AID 504467; note: nearly all actives have a fitted effect of over 55% in size
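Cells (2,000 per well) received 5-fluorouridine plus test compound or DMSO and were incubated 16 hr at 37 °C, 5% CO2. Luciferase activity was read by luminescence 30 min after ONE-Glo addition; signal suppression marked inhibition of damage-induced ELG1 function.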
MCF10A rereplic – inducers of DNA re-replication in MCF 10A breast cells; AID 624296; Potency, µM (titrated, usually from 46.1 µM), actives largely listed as activators; hit rate 2.9% among 350,000; MCF 10A DNA re-replication, Hoechst nuclear intensity, 48 h; note: nearly all actives have a fitted effect of over 50% in size
KB-3-1 cytotox – kills parental KB-3-1 adenocarcinoma cells | Potency, µM (top dose mostly 46.1 µM), usual class: cytotoxic | hit rate 1.4% among 400,000 | KB-3-1 viability, CellTiter-Glo ATP luminescence, 72 h; note: nearly all actives have a fitted effect of over 60% in size
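Cytotoxicity in the drug-sensitive parental line KB-3-1 was scored as loss of CellTiter-Glo luminescence following 72 h incubation with compound. Values come from curve fitting of normalized concentration-response data.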
Large screens that a line does not name were inactive; ! = not active in a repeat. A selection: hits, their analogues and other compounds. The true share with any hit is near 8.1%. Calls come from the whole dose curve; as a rule, active = well fitted curve in the direction sought with a large enough effect; inconclusive = small, poorly fitted or top-dose-only effect, or another doubt; inactive = no such curve, though single readings can be large; an effect the other way counts as inactive or inconclusive.

Cc1ccc(C)c(N2CCN(C(=O)CCCn3c(=S)[nH]c4cc5c(cc4c3=O)OCO5)CC2)c1	ELG1 DNA repair 9.2µM
O=C(N/N=C/c1ccc(O)cc1)Nc1cccc2nsnc12	SW480 rereplic 15µM, ELG1 DNA repair inconclusive, MCF10A rereplic inconclusive, KB-3-1 cytotox inconclusive
CCOC(=O)[C@H]1[C@H]2COc3ccc(Cl)cc3[C@@H]2N2C(=O)[C@H](C)NC(=O)[C@@]12C	MCF10A rereplic inconclusive (no result: ELG1 DNA repair)
CCNC(=S)N(CCc1c(C)[nH]c2ccc(Cl)cc12)Cc1ccco1	SW480 rereplic 18µM, MCF10A rereplic inconclusive, KB-3-1 cytotox 23µM
CN(C)/C=C1\C=Cc2ccccc21	none (no result: SW480 rereplic, ELG1 DNA repair, MCF10A rereplic)
COCCN1CCN(C(=O)c2ccc3nc(Cc4ccc(OC)c(OC)c4)oc3c2)CC1	SW480 rereplic inconclusive, KB-V1 cytotox inconclusive, KB-3-1 cytotox 4.61µM
COC(=O)Cc1c(C)nc(SCc2ccccc2)[nH]c1=O	KB-3-1 cytotox inconclusive
COc1cccc(-c2cc(C(F)(F)F)nc(NCCc3ccc(OC)c(OC)c3)n2)c1	KB-3-1 cytotox inconclusive (no result: SW480 rereplic, ELG1 DNA repair, MCF10A rereplic)
O=C(N/N=C/c1ccccc1)c1ccc(CN2C(=O)c3cccc4cccc2c34)cc1	SW480 rereplic inconclusive, ELG1 DNA repair inconclusive, MCF10A rereplic 16.4µM
COc1cccc(NC(=O)CN(C)C(=O)c2cc(-c3ccc(C)o3)nc3ccccc23)c1	ELG1 DNA repair 6.51µM
COCOCCn1cc(CN2CCS(=O)(=O)N(Cc3ccc(-c4ccc(OC)c(OC)c4)cc3)C(C)C2=O)nn1 (stereo unspecified)	none (no result: SW480 rereplic, ELG1 DNA repair, MCF10A rereplic)
N/C(=N/OC(=O)c1ccccc1Cl)c1nonc1N	KB-3-1 cytotox inconclusive
N#Cc1c(NCCN)nc(NCc2ccccc2)c2c1CCN(Cc1ccccc1)C2	SW480 rereplic 20.6µM, ELG1 DNA repair 13µM, MCF10A rereplic inconclusive
COc1cccc(C(C)=NNc2ccc([N+](=O)[O-])cc2[N+](=O)[O-])c1OC	none (no result: SW480 rereplic, ELG1 DNA repair, MCF10A rereplic)
O=C(CCl)Nc1c(C(=O)Nc2ccc3c(c2)OCCO3)oc2ccccc12	SW480 rereplic inconclusive, KB-V1 cytotox inconclusive, ELG1 DNA repair inconclusive, MCF10A rereplic 7.3µM, KB-3-1 cytotox inconclusive
S=C1NC(c2ccccc2)=CC(c2ccccc2)N1 (stereo unspecified)	MCF10A rereplic inconclusive
Cc1[nH]n(-c2ccccc2)c(=O)c1/C=N/N1C(=O)c2cccc3cccc(c23)C1=O	SW480 rereplic inconclusive, KB-V1 cytotox 7.31µM, ELG1 DNA repair inconclusive, KB-3-1 cytotox inconclusive
CN(C)CCCN1c2ccccc2Sc2ccc(Cl)cc21	SW480 rereplic inconclusive, KB-V1 cytotox 13µM!, MCF10A rereplic inconclusive, KB-3-1 cytotox inconclusive
O=C(NC(=S)Nc1ccc(N2CCOCC2)cc1)c1ccco1	SW480 rereplic inconclusive, KB-V1 cytotox 16µM, ELG1 DNA repair inconclusive
COc1ccc2cc3cc(C(=O)N4CCCCC4C)oc3nc2c1 (stereo unspecified)	KB-V1 cytotox inconclusive, ELG1 DNA repair inconclusive
COc1ccc(S(=O)(=O)N2CC(C(=O)O)Oc3ccccc32)cc1 (stereo unspecified)	none
Cc1c(Cl)c([N+](=O)[O-])nn1CC(=O)NCc1cccs1	KB-V1 cytotox 18µM, ELG1 DNA repair inconclusive
Cc1nccn1CCCNCc1c(C(=O)N2CCCCCCC2)nc2ccc(Cl)cn12	SW480 rereplic inconclusive
CS(=O)(=O)c1cnc(-c2ccccc2)nc1-c1ccc(Cl)c(Cl)c1	KB-V1 cytotox inconclusive, MCF10A rereplic inconclusive
Cc1[nH][nH]c(=O)c1C(c1c(C)[nH][nH]c1=O)c1cn(Cc2ccc(F)cc2)c2ccccc12	SW480 rereplic 9.2µM, KB-V1 cytotox inconclusive, MCF10A rereplic inconclusive, KB-3-1 cytotox inconclusive
O=C(O)CCc1ccc(-c2cccs2)n1CCC(=O)O	none
CC(=O)N1c2ccc(S(=O)(=O)N3CCC(C(=O)N4CCCCC4)CC3)cc2CC1C (stereo unspecified)	none
O=C(CC(=O)c1ccccc1)Nc1ccc([N+](=O)[O-])cc1	KB-V1 cytotox inconclusive (no result: ELG1 DNA repair)
CN(C)CCCNc1c2c(nc3cc(-c4cccc(F)c4)nn13)CCC2	SW480 rereplic inconclusive, MCF10A rereplic inconclusive
COc1ccc(CCNC(=O)CSc2nnc(-c3ccc(F)cc3)c3ccccc23)cc1OC	KB-V1 cytotox 7.31µM, ELG1 DNA repair inconclusive
Cc1c(C(=O)N(C)Cc2nc3ccccc3c(=O)[nH]2)oc2ccccc12	SW480 rereplic 16µM, KB-V1 cytotox 8.2µM, ELG1 DNA repair inconclusive, MCF10A rereplic 10µM, KB-3-1 cytotox 18µM
COc1ccc(NC2=NCC(Cc3ccc(Br)cc3)S2)cc1 (stereo unspecified)	SW480 rereplic inconclusive, ELG1 DNA repair inconclusive, MCF10A rereplic inconclusive, KB-3-1 cytotox 23.1µM
S=c1[nH]nc(COc2ccccc2)n1/N=C/c1ccc(Cl)c(Cl)c1	MCF10A rereplic inconclusive
